# Measured values taken from PubChem BioAssay AID1159580 (chemical genetic matrix, 2015).
# The campaign covered roughly 5,500 compounds. About 2,000 (36%) were called active. Roughly 18% stayed inconclusive and do not appear here. This is one part of the list. Values without a mark were called inactive. Cut-off read from the data, not from the text of the source: active = normalized growth mostly below about 0.91 (no sharp cut-off); inconclusive = no clear call, values can overlap the other calls; inactive = mostly above about 0.92.
# Experiment: chemical genetic growth profiling, strain panel (AID 1159580);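 note: tested at 20 µM; growth read once vehicle control cultures reached saturation at 30 °C; 1 = growth at the plate median or of vehicle wells; lower values mean less growth of the strain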
# Conditions: S. cerevisiae deletion strains, growth OD
smiles,measurement,setting,value
CC(=O)Oc1c(-c2ccccc2)oc2c(CC=C(C)C)c3c(c(OC(C)=O)c2c1=O)C=CC(C)(C)O3,normalized growth,"locus YAL021C, strain ccr4, active compounds read low",1.06
same,normalized growth,"locus YAL026C, strain drs2, active compounds read low",1.02
same,normalized growth,"locus YAL030W, strain snc1, active compounds read low",1.09 [resistant] (active)
same,normalized growth,"locus YBL061C, strain skt5, active compounds read low",1
same,normalized growth,"locus YBR009C, strain hhf1, active compounds read low",1.09
same,normalized growth,"locus YBR021W, strain FUR4, active compounds read low",1.05
same,normalized growth,"locus YBR023C, strain chs3, active compounds read low",1.01
same,normalized growth,"locus YBR171W, strain sec66, active compounds read low",1.01
same,normalized growth,"locus YBR229C, strain ROT2, active compounds read low",0.923
same,normalized growth,"locus YBR231C, strain swc5, active compounds read low",1.02
same,normalized growth,"locus YBR279W, strain paf1, active compounds read low",0.995
same,normalized growth,"locus YCL011C, strain gbp2, active compounds read low",1.09
same,normalized growth,"locus YCL016C, strain dcc1, active compounds read low",1.05
same,normalized growth,"locus YCL029C, strain bik1, active compounds read low",1.01
same,normalized growth,"locus YCL061C, strain MRC1, active compounds read low",1.02
same,normalized growth,"locus YCL069W, strain vba3, active compounds read low",1.01
same,normalized growth,"locus YCR088W, strain abp1, active compounds read low",1.01
same,normalized growth,"locus YDL005C, strain med2, active compounds read low",1.01
same,normalized growth,"locus YDL035C, strain GPR1, active compounds read low",0.875
same,normalized growth,"locus YDL040C, strain nat1, active compounds read low",1.09 [resistant] (active)
same,normalized growth,"locus YDL074C, strain BRE1, active compounds read low",0.93
same,normalized growth,"locus YDL101C, strain DUN1, active compounds read low",0.944
same,normalized growth,"locus YDL185W, strain tfp1, active compounds read low",1.07
same,normalized growth,"locus YDL192W, strain arf1, active compounds read low",1.01
same,normalized growth,"locus YDR001C, strain nth1, active compounds read low",1.01
same,normalized growth,"locus YDR069C, strain doa4, active compounds read low",1.01
same,normalized growth,"locus YDR101C, strain arx1, active compounds read low",1.09 [resistant] (active)
same,normalized growth,"locus YDR137W, strain rgp1, active compounds read low",1.03
same,normalized growth,"locus YDR159W, strain sac3, active compounds read low",0.982
same,normalized growth,"locus YDR162C, strain NBP2, active compounds read low",0.828 (active)
same,normalized growth,"locus YDR195W, strain ref2",0.986
same,normalized growth,"locus YDR297W, strain sur2, active compounds read low",1.04
same,normalized growth,"locus YDR318W, strain mcm21, active compounds read low",0.995
same,normalized growth,"locus YDR334W, strain swr1, active compounds read low",1
same,normalized growth,"locus YDR335W, strain msn5, active compounds read low",1.02
same,normalized growth,"locus YDR388W, active compounds read low",1.05
same,normalized growth,"locus YDR392W, strain spt3, active compounds read low",0.955
same,normalized growth,"locus YDR502C, strain sam2, active compounds read low",1.11 [resistant] (active)
same,normalized growth,"locus YEL003W, strain gim4, active compounds read low",1.03
same,normalized growth,"locus YEL037C, strain rad23, active compounds read low",1.01
same,normalized growth,"locus YEL061C, strain CIN8 (second series), active compounds read low",1.01
same,normalized growth,"locus YER015W, strain faa2, active compounds read low",1.08 [resistant] (active)
same,normalized growth,"locus YER016W, strain bim1, active compounds read low",1.1 [resistant] (active)
same,normalized growth,"locus YER110C, active compounds read low",1.11 [resistant] (active)
same,normalized growth,"locus YER111C, strain swi4, active compounds read low",1
same,normalized growth,"locus YER155C, strain BEM2 (second series), active compounds read low",1.05
same,normalized growth,"locus YER155C, strain BEM2, active compounds read low",1
same,normalized growth,"locus YER167W, strain BCK2, active compounds read low",0.917
same,normalized growth,"locus YFR010W, strain ubp6, active compounds read low",1
same,normalized growth,"locus YGL078C, strain dbp3, active compounds read low",1.04
same,normalized growth,"locus YGL086W, strain mad1, active compounds read low",0.993
same,normalized growth,"locus YGL167C, strain pmr1, active compounds read low",0.993
same,normalized growth,"locus YGL173C, strain kem1, active compounds read low",0.998
same,normalized growth,"locus YGL227W, strain vid30, active compounds read low",1.01
same,normalized growth,"locus YGL240W, strain doc1, active compounds read low",1
same,normalized growth,"locus YGL248W, strain PDE1, active compounds read low",0.845 (active)
same,normalized growth,"locus YGL253W, strain hxk2, active compounds read low",0.981
same,normalized growth,"locus YGR078C, strain PAC10, active compounds read low",0.898
same,normalized growth,"locus YGR135W, strain pre9, active compounds read low",1.1
same,normalized growth,"locus YGR252W, strain gcn5, active compounds read low",1.59 [resistant] (active)
same,normalized growth,"locus YHR013C, strain ard1, active compounds read low",0.989
same,normalized growth,"locus YHR027C, strain rpn1, active compounds read low",1.06
same,normalized growth,"locus YHR079C, strain IRE1 (second series), active compounds read low",1.06
same,normalized growth,"locus YHR094C, strain hxt1, active compounds read low",1.16 [resistant] (active)
same,normalized growth,"locus YHR129C, strain ARP1, active compounds read low",0.881 (active)
same,normalized growth,"locus YHR142W, strain chs7, active compounds read low",1.03
same,normalized growth,"locus YHR200W, strain rpn10, active compounds read low",1.09 [resistant] (active)
same,normalized growth,"locus YIL066C, strain RNR3, active compounds read low",0.788 (active)
same,normalized growth,"locus YIL073C, strain SPO22, active compounds read low",0.586 (active)
same,normalized growth,"locus YIL125W, strain kgd1, active compounds read low",1.03
same,normalized growth,"locus YIR030C, strain dcg1, active compounds read low",1.06
same,normalized growth,"locus YJL092W, strain hpr5, active compounds read low",1.01
same,normalized growth,"locus YJL095W, strain BCK1 (second series), active compounds read low",1.09 [resistant] (active)
same,normalized growth,"locus YJL095W, strain BCK1, active compounds read low",0.926
same,normalized growth,"locus YJL115W, strain asf1, active compounds read low",1
same,normalized growth,"locus YJL129C, strain trk1, active compounds read low",1.02
same,normalized growth,"locus YJL134W, strain LCB3, active compounds read low",0.948
same,normalized growth,"locus YJL154C, strain vps35, active compounds read low",1.02
same,normalized growth,"locus YJL164C, strain tpk1, active compounds read low",1.03
same,normalized growth,"locus YJL166W, strain qcr8, active compounds read low",1.04
same,normalized growth,"locus YJL168C, strain set2, active compounds read low",1.03
same,normalized growth,"locus YJL187C, strain SWE1 (second series), active compounds read low",0.885
same,normalized growth,"locus YJL187C, strain SWE1, active compounds read low",1.05
same,normalized growth,"locus YKL009W, strain mrt4, active compounds read low",1.04
same,normalized growth,"locus YKL068W, active compounds read low",1.01
same,normalized growth,"locus YKL085W, strain MDH1 (second series), active compounds read low",1
same,normalized growth,"locus YKL085W, strain MDH1, active compounds read low",1
same,normalized growth,"locus YKL160W, strain elf1, active compounds read low",1
same,normalized growth,"locus YKL190W, strain CNB1, active compounds read low",0.906 (active)
same,normalized growth,"locus YKR001C, strain vps1, active compounds read low",1.21 [resistant] (active)
same,normalized growth,"locus YKR026C, strain gcn3, active compounds read low",1
same,normalized growth,"locus YKR091W, strain srl3, active compounds read low",1.14 [resistant] (active)
same,normalized growth,"locus YLL001W, strain dnm1, active compounds read low",0.976
same,normalized growth,"locus YLL026W, active compounds read low",1.07 [resistant] (active)
same,normalized growth,"locus YLL041C, strain sdh2, active compounds read low",1.09 [resistant] (active)
same,normalized growth,"locus YLR027C, strain aat2, active compounds read low",1.03
same,normalized growth,"locus YLR039C, strain RIC1, active compounds read low",0.891
same,normalized growth,"locus YLR058C, strain SHM2, active compounds read low",0.891 (active)
same,normalized growth,"locus YLR102C, strain apc9, active compounds read low",1.06
same,normalized growth,"locus YLR221C, strain rsa3, active compounds read low",1.04
same,normalized growth,"locus YLR258W, strain gsy2, active compounds read low",1.03
same,normalized growth,"locus YLR262C, strain YPT6 (second series), active compounds read low",1.02
same,normalized growth,"locus YLR262C, strain YPT6, active compounds read low",0.874
same,normalized growth,"locus YLR268W, strain sec22, active compounds read low",1.05
same,normalized growth,"locus YLR320W, strain mms22, active compounds read low",0.999
same,normalized growth,"locus YLR330W, strain CHS5, active compounds read low",0.924
same,normalized growth,"locus YLR342W, strain FKS1, active compounds read low",1.05
same,normalized growth,"locus YLR357W, strain rsc2, active compounds read low",0.992
same,normalized growth,"locus YLR370C, strain arc18, active compounds read low",1.01
same,normalized growth,"locus YLR371W, strain rom2, active compounds read low",1.01
same,normalized growth,"locus YLR384C, strain iki3, active compounds read low",1.1 [resistant] (active)
same,normalized growth,"locus YLR418C, strain cdc73, active compounds read low",1.17 [resistant] (active)
same,normalized growth,"locus YML016C, strain PPZ1, active compounds read low",0.874 (active)
same,normalized growth,"locus YML032C, strain rad52, active compounds read low",1.14 [resistant] (active)
same,normalized growth,"locus YML120C, strain ndi1, active compounds read low",1.07
same,normalized growth,"locus YML124C, strain tub3, active compounds read low",1.07 [resistant] (active)
same,normalized growth,"locus YMR058W, strain fet3, active compounds read low",1.02
same,normalized growth,"locus YMR078C, strain ctf18, active compounds read low",1.14 [resistant] (active)
same,normalized growth,"locus YMR125W, strain sto1, active compounds read low",1.02
same,normalized growth,"locus YMR129W, active compounds read low",1.12 [resistant] (active)
same,normalized growth,"locus YMR205C, strain PFK2, active compounds read low",1.01
same,normalized growth,"locus YMR223W, strain ubp8, active compounds read low",1.05
same,normalized growth,"locus YMR231W, strain pep5, active compounds read low",1
same,normalized growth,"locus YMR307W, strain GAS1, active compounds read low",0.818
same,normalized growth,"locus YNL067W, strain RPL9B, active compounds read low",0.988
same,normalized growth,"locus YNL071W, strain lat1, active compounds read low",1.02
same,normalized growth,"locus YNL209W, strain ssb2, active compounds read low",1.05
same,normalized growth,"locus YNL233W, strain BNI4, active compounds read low",0.915
same,normalized growth,"locus YNL248C, strain rpa49, active compounds read low",0.984
same,normalized growth,"locus YNL250W, strain rad50, active compounds read low",1.03
same,normalized growth,"locus YNL271C, strain bni1, active compounds read low",1.04
same,normalized growth,"locus YNL298W, strain CLA4, active compounds read low",1.04
same,normalized growth,"locus YNL307C, strain MCK1, active compounds read low",1.03
same,normalized growth,"locus YNL322C, strain KRE1 (second series), active compounds read low",1.05
same,normalized growth,"locus YNR049C, strain mso1, active compounds read low",1.01
same,normalized growth,"locus YNR052C, strain pop2, active compounds read low",1.07
same,normalized growth,"locus YOL012C, strain htz1",0.869
same,normalized growth,"locus YOL147C, strain pex11, active compounds read low",1.09 [resistant] (active)
same,normalized growth,"locus YOR001W, strain rrp6, active compounds read low",1.01
same,normalized growth,"locus YOR061W, strain CKA2, active compounds read low",0.782 (active)
same,normalized growth,"locus YOR069W, strain VPS5, active compounds read low",0.935
same,normalized growth,"locus YOR070C, strain gyp1, active compounds read low",1.16 [resistant] (active)
same,normalized growth,"locus YOR080W, strain dia2, active compounds read low",1.03
same,normalized growth,"locus YOR083W, strain WHI5, active compounds read low",1.06
same,normalized growth,"locus YOR106W, strain vam3, active compounds read low",1.08
same,normalized growth,"locus YOR136W, strain idh2, active compounds read low",1.11 [resistant] (active)
same,normalized growth,"locus YOR144C, strain elg1, active compounds read low",1.08 [resistant] (active)
same,normalized growth,"locus YOR184W, strain ser1, active compounds read low",1.07
same,normalized growth,"locus YOR265W, strain rbl2, active compounds read low",1.05
same,normalized growth,"locus YOR270C, strain vph1, active compounds read low",0.972
same,normalized growth,"locus YOR290C, strain snf2, active compounds read low",1.03
same,normalized growth,"locus YOR316C, strain cot1, active compounds read low",1.07
same,normalized growth,"locus YPL051W, strain arl3, active compounds read low",0.976
same,normalized growth,"locus YPL078C, strain atp4, active compounds read low",1.03
same,normalized growth,"locus YPL106C, strain sse1, active compounds read low",1.02
same,normalized growth,"locus YPL240C, strain hsp82, active compounds read low",1.1 [resistant] (active)
same,normalized growth,"locus YPR119W, strain clb2, active compounds read low",1.05
same,normalized growth,"locus YPR141C, strain kar3, active compounds read low",1.09 [resistant] (active)
same,normalized growth,"locus YPR163C, strain tif3, active compounds read low",1.14 [resistant] (active)
same,normalized growth,"locus YPR167C, strain met16, active compounds read low",1
same,normalized growth,"strain wtn01, active compounds read low",1.03
